PglD DTNB: PglD (C. jejuni) enzyme inhibition; inhibition, % at 12.5 µM; purified PglD enzyme, DTNB colorimetric CoA detection; 360,000 tested, 0.098% active; in the data active means inhibition above about 16%, passing the limit was not always enough
ALR H2O2 inh: human ALR oxidase inhibition via reduced H2O2; P55789; purified ALR, DTT oxidation, H2O2 HRP-luminol luminescence; inhibition, % (no concentration beside the values); 290,000 tested, 3.8% active; AID 485317;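 active means mean replicate inhibition above about 79%, with every replicate also reaching it, limit read from the data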
NSD2 inh: blocks human histone methyltransferase NSD2; O96028; NSD2 peptide methylation, AlphaScreen, 120 min; inhibition, % at 12.5 µM; 310,000 tested, 0.54% active; in the data active means inhibition above about 50%
CFTR F508del cor: CFTR F508del correction in bronchial cells; AID 720511; CFBE cells, YFP halide quenching; stimulated with forskolin plus potentiator P3; % fluorescence drop versus neutral controls; activity (quench increase), % at 7.58 µM; 350,000 tested, 0.36% active;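 active means mean added fluorescence quench of at least 8% versus neutral control, with both replicates also reaching 8%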;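 further: cells transiently co-express mutant CFTR-F508del with the halide-sensitive YFP; corrector assay measuring rescue of mutant channel to the surface after 24 h compound exposure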
Casp6 inh: inhibitors of human caspase-6; P55212; 350,000 tested, 0.53% active; purified caspase-6, Z-VEID-R110 cleavage fluorescence; inhibition, % at 12.5 µM;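 active means mean inhibition across replicates at least about 35%, with every replicate also reaching that limit, limit read from the data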
HIV Env fusion: blocks HIV Env-driven cell-cell fusion | HeLa-JRFL Env/CEM21 cell fusion, luciferase | inhibition, % at 12.3 µM | 360,000 tested, 1.1% active | AID 651610;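 active means mean replicate inhibition score of at least 50 and every replicate individually at or above 50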
Each line names hits and unclear results; the compound was inactive in the other large screens; [ ] = dose if it differs, or a comment. Rows were chosen to be rich in hits. Some 4.1% of all compounds tested hit in one or more screens of this group.

Cc1ccc(-c2cc(C(=O)N/N=C/c3ccc(Cl)cc3)n[nH]2)o1	none
Cc1cc(C(=O)CN2CCN(CC(=O)Nc3ccc(F)cc3)CC2)c(C)n1C1CC1	CFTR F508del cor 23
Cc1ccc(-c2ccc3c(c2)O[C@@H](CN(C)Cc2cccnc2)[C@@H](C)CN([C@@H](C)CO)S3(=O)=O)cc1	none (no result: ALR H2O2 inh, NSD2 inh)
Cc1ccc(C(=O)Nc2ccc(O)cc2C(=O)O)cc1C	ALR H2O2 inh 97.7 (no result: HIV Env fusion)
CC(=O)c1ccc2c(c1)C1C=CCC1C(C(=O)O)N2 (configuration not stated)	NSD2 inh 128 (no result: PglD DTNB, ALR H2O2 inh, Casp6 inh)
Cc1ccccc1-c1ccc([C@H]2[C@H](CO)N3CCCCN(C(=O)CN4CCOCC4)C[C@@H]23)cc1	none (no result: ALR H2O2 inh, NSD2 inh, HIV Env fusion)
Cc1nc(-c2cccs2)sc1C(=O)O	none
COCCN(CCOC)Cc1c(O)ccc2c3c(c(=O)oc12)CCC3	none (no result: CFTR F508del cor, Casp6 inh)
CCCC(=O)Nc1ccc2c(c1)C(=O)N(C)C[C@@H](OC)[C@@H](C)CN(CCC(F)(F)F)[C@@H](C)CO2	none (no result: ALR H2O2 inh, NSD2 inh)
CCCCCCCOC(=O)C[N+](C)(C)CCOC1CC2CCC1(C)C2(C)C (configuration not stated)	HIV Env fusion 75 (no result: PglD DTNB, ALR H2O2 inh)
CC(C)Cn1c(-c2nn(C)cc2Cl)n[nH]c1=S	none (no result: CFTR F508del cor, Casp6 inh, HIV Env fusion)
Cc1ccc(Cn2c(SCC(=O)NCc3ccco3)nc3ccsc3c2=O)cc1	HIV Env fusion 70.7 (no result: NSD2 inh, CFTR F508del cor, Casp6 inh)
CCOC(=O)c1ccc(N/C=C/C(=O)C(C)(C)C)cc1	none (no result: PglD DTNB)
Cc1cccc(N2CCN(CC(=O)N(C)Cc3ccccc3)CC2C)c1 (configuration not stated)	ALR H2O2 inh 98.4 (no result: Casp6 inh)
COc1cc(/C=N/NC(=O)CNC(=O)c2ccc3c(c2)OCCO3)ccc1O	ALR H2O2 inh 98 (no result: CFTR F508del cor, Casp6 inh)
O=C(C1CC1)N1CC2(C1)[C@@H](c1ccccc1)[C@@H](CO)N2Cc1nccs1	none (no result: PglD DTNB, ALR H2O2 inh, NSD2 inh, HIV Env fusion)
CNC[C@@H]1Oc2c(N)cccc2C(=O)N([C@@H](C)CO)C[C@@H]1C	HIV Env fusion 62[16.7 µM] (no result: PglD DTNB, ALR H2O2 inh, NSD2 inh, Casp6 inh)
COc1ccc(/C=N\Nc2ccc([N+](=O)[O-])cc2[N+](=O)[O-])c(C(=O)O)c1OC	ALR H2O2 inh 98.5 (no result: PglD DTNB)
O=C(NNC(=S)Nc1ccccc1)Nc1ccccc1	none (no result: PglD DTNB)
COc1ccc(C(=O)/C=C/c2ccccc2)c(OC)c1	none (no result: NSD2 inh, HIV Env fusion)
CC=Cc1ccc2n(c1=O)C[C@@H]1[C@@H](CO)[C@H](C(=O)NCCC)N(CCC(F)(F)F)[C@H]21 (mixture of isomers)	none (no result: ALR H2O2 inh, NSD2 inh, HIV Env fusion)
O=C(NC(=S)NNC(=O)c1ccccc1[N+](=O)[O-])c1ccc(Br)cc1	ALR H2O2 inh 99
CC(OC(=O)c1ccc(Cl)nc1)C(=O)NC(C)(C)C (configuration not stated)	CFTR F508del cor 10.2 (no result: PglD DTNB)
COc1ccc(/C=C(/C(=O)c2ccc(Cl)cc2Cl)n2cncn2)cc1	ALR H2O2 inh 95 (no result: CFTR F508del cor, Casp6 inh)
C[C@@H]1CN([C@@H](C)CO)C(=O)c2c(c3ccccc3n2C)-c2ccccc2CO[C@H]1CN(C)S(=O)(=O)c1cccc(C#N)c1	none (no result: ALR H2O2 inh, NSD2 inh)
Cn1c(CCNC(=O)c2ccco2)nc2cc(NC(=O)c3ccco3)ccc21	none (no result: CFTR F508del cor, Casp6 inh)
CCCCC(=O)N1C/C=C\C(c2ccc(OC)cc2)N(Cc2ccc(F)cc2)C(=O)[C@H]1Cc1ccccc1 (some centres not stated)	none (no result: NSD2 inh, CFTR F508del cor, Casp6 inh, HIV Env fusion)
C[C@@H]1CN([C@@H](C)CO)C(=O)Cc2cc(NS(=O)(=O)c3ccccc3)ccc2O[C@H]1CN(C)Cc1ccc2c(c1)OCO2	none (no result: ALR H2O2 inh, NSD2 inh, HIV Env fusion)
O=C(C1CCC(CNc2c(N3CCOCC3)c(=O)c2=O)CC1)N1CCN(c2ccccc2)CC1 (configuration not stated)	ALR H2O2 inh 87.5 (no result: NSD2 inh)
O=C(NCCNC(=O)c1cc(OCC(F)(F)F)ccc1OCC(F)(F)F)Nc1cccc(C(F)(F)F)c1	HIV Env fusion 84 (no result: CFTR F508del cor, Casp6 inh)
CO[C@@H]1CN(C)C(=O)c2ccc(NC(=O)C3CCCC3)cc2OC[C@H](C)N(C)C[C@H]1C	none (no result: ALR H2O2 inh, NSD2 inh, HIV Env fusion)
CCC(=O)N(CC)C1=C(O)c2ccccc2C(=O)C1=O	Casp6 inh 40 (no result: PglD DTNB, HIV Env fusion)
CCN1/C(=C/C=C/c2oc3ccc(-c4ccccc4)cc3[n+]2CC)Oc2ccc(-c3ccccc3)cc21	HIV Env fusion 76.8 (no result: NSD2 inh)
O=C(COC(=O)c1cccc(S(=O)(=O)N2CCCCC2)c1)NCc1ccccc1	none (no result: ALR H2O2 inh)
CC1=C(C(=O)OCCOc2ccccc2)C(c2coc3ccccc3c2=O)C2=C(CCCC2=O)N1 (configuration not stated)	HIV Env fusion 57 (no result: PglD DTNB)
O=C(CC1OC(=O)c2ccccc21)Nc1cc(Cl)ccc1N1CCCC1 (configuration not stated)	ALR H2O2 inh 97
